The values below come from paper PMC7862700, “An all-to-all approach to the identification of sequence-specific readers for epigenetic DNA modifications on cytosine”.

What all share (assay): DAPPL (digital affinity profiling via proximity ligation, sequencing); 10 mM Tris-HCl pH 7.5, 50 mM NaCl, 1 mM DTT, 4% glycerol, room temperature, 30 min; GST-TFs on glutathione beads, 16-mer random dsDNA library, 0.1% formaldehyde crosslink after washing; high values mean tight binding
What all share (settings): protein: recombinant; tags: N-terminal GST; dsDNA, one strand shown

The target in test [1] is T1, FLI1 (Homo sapiens, UniProt Q01543 1-452).
T1 sequence: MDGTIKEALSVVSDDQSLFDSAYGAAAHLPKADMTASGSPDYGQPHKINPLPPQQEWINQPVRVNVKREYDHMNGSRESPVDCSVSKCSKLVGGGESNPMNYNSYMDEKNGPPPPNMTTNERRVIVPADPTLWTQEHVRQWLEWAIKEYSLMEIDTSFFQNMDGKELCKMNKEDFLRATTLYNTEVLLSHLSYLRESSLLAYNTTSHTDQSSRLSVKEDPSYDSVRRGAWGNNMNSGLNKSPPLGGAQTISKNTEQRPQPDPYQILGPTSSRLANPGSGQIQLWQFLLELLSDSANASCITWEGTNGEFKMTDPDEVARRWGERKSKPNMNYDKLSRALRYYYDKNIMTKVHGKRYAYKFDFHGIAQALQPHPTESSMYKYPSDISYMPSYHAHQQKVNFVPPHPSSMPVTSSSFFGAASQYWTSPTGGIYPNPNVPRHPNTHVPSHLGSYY
Put shortly: (§1)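 Yeast served to express human transcription factors as GST fusions, which were then captured on glutathione beads and labelled with DNA barcodes. Pooled with a tag-only sample, they were incubated with 200 nmole of a 16-mer random double-stranded DNA library for 30 min at room temperature in Tris/NaCl/DTT/glycerol buffer, washed, crosslinked with 0.1% formaldehyde, ligated by proximity, amplified by PCR and sequenced. Dividing each hexamer's read frequency for a factor by its frequency for the tag-only sample gives the binding signal.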

The target of test [2] is T2, ELK1 (Homo sapiens, UniProt P19419 1-428).
T2 sequence: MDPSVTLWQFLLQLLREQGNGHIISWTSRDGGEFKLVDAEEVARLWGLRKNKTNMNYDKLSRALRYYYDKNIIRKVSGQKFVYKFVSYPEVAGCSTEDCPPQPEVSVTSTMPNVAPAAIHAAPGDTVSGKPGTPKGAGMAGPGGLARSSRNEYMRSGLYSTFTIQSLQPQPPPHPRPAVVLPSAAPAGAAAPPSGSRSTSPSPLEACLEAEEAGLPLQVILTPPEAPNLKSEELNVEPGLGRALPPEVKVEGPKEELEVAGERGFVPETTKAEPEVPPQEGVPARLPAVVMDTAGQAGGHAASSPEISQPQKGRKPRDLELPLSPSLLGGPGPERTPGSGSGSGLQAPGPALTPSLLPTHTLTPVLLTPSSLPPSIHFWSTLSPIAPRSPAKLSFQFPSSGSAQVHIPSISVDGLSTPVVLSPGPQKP
Put shortly: as §1

The target in test [3] is T3, GABPA (Homo sapiens, UniProt Q06546 1-454).
T3 sequence: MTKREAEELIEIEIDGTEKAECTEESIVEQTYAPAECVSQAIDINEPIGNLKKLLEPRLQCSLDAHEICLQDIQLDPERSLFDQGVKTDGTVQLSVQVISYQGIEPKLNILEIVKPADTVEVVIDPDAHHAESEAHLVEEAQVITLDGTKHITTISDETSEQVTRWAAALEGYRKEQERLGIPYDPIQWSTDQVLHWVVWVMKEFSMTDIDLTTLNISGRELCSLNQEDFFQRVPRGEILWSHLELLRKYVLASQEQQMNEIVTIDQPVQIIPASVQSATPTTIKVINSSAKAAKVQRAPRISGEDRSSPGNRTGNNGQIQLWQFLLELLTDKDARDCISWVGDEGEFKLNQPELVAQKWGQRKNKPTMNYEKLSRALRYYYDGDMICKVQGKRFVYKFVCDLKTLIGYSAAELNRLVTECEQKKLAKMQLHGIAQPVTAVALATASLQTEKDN
Put shortly: as §1

Test [4] concerns the target T4, ERG (Homo sapiens, UniProt P11308 1-479).
T4 sequence: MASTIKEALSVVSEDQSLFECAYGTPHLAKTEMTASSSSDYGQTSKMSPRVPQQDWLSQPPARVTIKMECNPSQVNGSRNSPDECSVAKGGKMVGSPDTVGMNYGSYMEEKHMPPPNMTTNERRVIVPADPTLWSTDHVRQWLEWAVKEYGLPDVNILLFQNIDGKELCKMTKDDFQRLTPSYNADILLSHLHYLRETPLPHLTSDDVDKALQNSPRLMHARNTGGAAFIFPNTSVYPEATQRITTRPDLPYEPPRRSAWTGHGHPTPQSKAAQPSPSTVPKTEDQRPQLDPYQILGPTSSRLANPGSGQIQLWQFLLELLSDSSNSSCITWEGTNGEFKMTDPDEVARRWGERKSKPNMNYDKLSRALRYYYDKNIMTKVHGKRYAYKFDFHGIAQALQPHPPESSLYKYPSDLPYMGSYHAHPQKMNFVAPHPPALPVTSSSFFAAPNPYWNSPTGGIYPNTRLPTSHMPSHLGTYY
Summed up: as §1

Test [5] concerns the target ELF1 (Homo sapiens, UniProt P32519 1-619). Summed up: as §1
The target in test [6] is T5, EHF (Homo sapiens, UniProt Q9NZC4 1-300).
T5 sequence: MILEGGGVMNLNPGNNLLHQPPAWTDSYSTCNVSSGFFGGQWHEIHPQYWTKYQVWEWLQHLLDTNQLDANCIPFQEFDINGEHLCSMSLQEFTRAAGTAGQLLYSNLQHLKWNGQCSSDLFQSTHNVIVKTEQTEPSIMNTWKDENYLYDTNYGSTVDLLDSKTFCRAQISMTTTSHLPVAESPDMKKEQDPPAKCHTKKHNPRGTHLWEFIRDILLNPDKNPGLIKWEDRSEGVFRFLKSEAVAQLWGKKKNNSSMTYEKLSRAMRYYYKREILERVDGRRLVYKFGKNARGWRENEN
Summed up: as §1

Test [7] deals with SPI1 (Homo sapiens, UniProt P17947 1-270). Put shortly:
as §1

Test [8] has as its target SPIB (Homo sapiens, UniProt Q01892 1-262). Summed up:
as §1

Test [9] has as its target T6, ELK3 (Homo sapiens, UniProt P41970 1-407).
T6 sequence: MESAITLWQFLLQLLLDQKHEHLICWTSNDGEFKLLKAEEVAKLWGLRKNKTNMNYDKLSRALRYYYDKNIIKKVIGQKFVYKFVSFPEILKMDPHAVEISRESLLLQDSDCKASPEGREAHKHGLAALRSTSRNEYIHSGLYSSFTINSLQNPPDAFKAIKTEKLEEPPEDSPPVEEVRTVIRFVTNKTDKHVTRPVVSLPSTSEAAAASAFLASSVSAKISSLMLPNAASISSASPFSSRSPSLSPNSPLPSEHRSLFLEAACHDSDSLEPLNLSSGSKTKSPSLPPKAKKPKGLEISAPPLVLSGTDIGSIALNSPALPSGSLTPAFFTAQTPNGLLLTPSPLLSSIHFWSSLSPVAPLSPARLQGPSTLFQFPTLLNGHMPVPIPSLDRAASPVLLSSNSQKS
Summed up: as §1

ELF1, sequence (P32519 whole entry): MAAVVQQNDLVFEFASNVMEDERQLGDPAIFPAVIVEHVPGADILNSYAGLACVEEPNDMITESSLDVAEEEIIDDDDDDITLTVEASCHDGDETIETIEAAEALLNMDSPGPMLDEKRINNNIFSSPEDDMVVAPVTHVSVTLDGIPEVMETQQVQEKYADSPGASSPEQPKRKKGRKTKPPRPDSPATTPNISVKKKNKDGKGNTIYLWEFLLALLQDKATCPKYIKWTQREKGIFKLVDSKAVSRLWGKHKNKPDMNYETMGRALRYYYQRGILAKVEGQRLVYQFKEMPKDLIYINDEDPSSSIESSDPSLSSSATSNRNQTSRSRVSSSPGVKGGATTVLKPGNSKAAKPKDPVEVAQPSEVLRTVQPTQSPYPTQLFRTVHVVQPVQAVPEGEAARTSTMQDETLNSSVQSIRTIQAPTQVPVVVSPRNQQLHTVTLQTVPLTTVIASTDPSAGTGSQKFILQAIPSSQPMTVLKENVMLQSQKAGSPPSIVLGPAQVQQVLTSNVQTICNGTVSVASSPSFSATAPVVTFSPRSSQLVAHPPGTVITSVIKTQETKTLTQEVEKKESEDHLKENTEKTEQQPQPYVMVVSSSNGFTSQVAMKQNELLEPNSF
SPIB, sequence (Q01892 whole entry): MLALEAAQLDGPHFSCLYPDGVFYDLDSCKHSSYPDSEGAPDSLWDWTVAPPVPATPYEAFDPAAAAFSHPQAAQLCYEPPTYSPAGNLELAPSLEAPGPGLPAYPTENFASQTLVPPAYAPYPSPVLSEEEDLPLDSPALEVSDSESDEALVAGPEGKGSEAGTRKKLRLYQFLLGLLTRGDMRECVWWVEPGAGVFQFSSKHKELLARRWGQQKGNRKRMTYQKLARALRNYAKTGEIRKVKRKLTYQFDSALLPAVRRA

Turning to ATTACA, the binding signal was 1.14 fold enrichment (6-mer frequency, TF over GST control) in test [1]; 1.13 fold enrichment (6-mer frequency, TF over GST control) in test [2]; 1.06 fold enrichment (6-mer frequency, TF over GST control) in [3]; 1.12 fold enrichment (6-mer frequency, TF over GST control) in test [4]; 1.1 fold enrichment (6-mer frequency, TF over GST control) in [5]; 1.12 fold enrichment (6-mer frequency, TF over GST control) in test [6]. Also, the binding signal in test [7] is 1.08 fold enrichment (6-mer frequency, TF over GST control); in test [8], 1.15 fold enrichment (6-mer frequency, TF over GST control); in test [9] it was 1.11 fold enrichment (6-mer frequency, TF over GST control).

TTACAG: the binding signal in [1] was 1.19 fold enrichment (6-mer frequency, TF over GST control); in [2], 1.18 fold enrichment (6-mer frequency, TF over GST control); in [3], 1.15 fold enrichment (6-mer frequency, TF over GST control); in test [4], 1.17 fold enrichment (6-mer frequency, TF over GST control); in test [5], 1.22 fold enrichment (6-mer frequency, TF over GST control); in test [6] it was 1.13 fold enrichment (6-mer frequency, TF over GST control). Also, the binding signal in test [7] is 1.11 fold enrichment (6-mer frequency, TF over GST control); in test [8], 1.29 fold enrichment (6-mer frequency, TF over GST control); in test [9] it was 1.17 fold enrichment (6-mer frequency, TF over GST control).

Consider ACCGAC, for which the binding signal was 1.41 fold enrichment (6-mer frequency, TF over GST control) in test [1]; 1.29 fold enrichment (6-mer frequency, TF over GST control) in test [2]; 1.29 fold enrichment (6-mer frequency, TF over GST control) in test [3]; 1.29 fold enrichment (6-mer frequency, TF over GST control) in test [4]; 1.3 fold enrichment (6-mer frequency, TF over GST control) in [5]; 1.23 fold enrichment (6-mer frequency, TF over GST control) in test [6]. Besides, the binding signal is 1.4 fold enrichment (6-mer frequency, TF over GST control) in test [7]; 1.34 fold enrichment (6-mer frequency, TF over GST control) in test [8]; 1.35 fold enrichment (6-mer frequency, TF over GST control) in [9].

As for TGGACT, the binding signal in test [1] was 1.19 fold enrichment (6-mer frequency, TF over GST control); in test [2], 1.27 fold enrichment (6-mer frequency, TF over GST control); in test [3] it was 1.25 fold enrichment (6-mer frequency, TF over GST control); in test [4] it was 1.18 fold enrichment (6-mer frequency, TF over GST control); in test [5], 1.26 fold enrichment (6-mer frequency, TF over GST control); in [6], 1.3 fold enrichment (6-mer frequency, TF over GST control). For the same sequence, the binding signal in test [7] is 1.18 fold enrichment (6-mer frequency, TF over GST control); in [8] it was 1.41 fold enrichment (6-mer frequency, TF over GST control); in test [9], 1.2 fold enrichment (6-mer frequency, TF over GST control).

As for CATCTC, the binding signal in test [1] was 1.42 fold enrichment (6-mer frequency, TF over GST control); in test [2], 1.3 fold enrichment (6-mer frequency, TF over GST control); in [3] it was 1.34 fold enrichment (6-mer frequency, TF over GST control); in test [4] it was 1.24 fold enrichment (6-mer frequency, TF over GST control); in test [5], 1.37 fold enrichment (6-mer frequency, TF over GST control); in [6] it was 1.31 fold enrichment (6-mer frequency, TF over GST control). The binding signal in test [7] was 1.36 fold enrichment (6-mer frequency, TF over GST control); in test [8], 1.26 fold enrichment (6-mer frequency, TF over GST control); in test [9] it was 1.22 fold enrichment (6-mer frequency, TF over GST control).

With CTTGAT, the binding signal was 1.52 fold enrichment (6-mer frequency, TF over GST control) in test [1]; 1.53 fold enrichment (6-mer frequency, TF over GST control) in test [2]; 1.52 fold enrichment (6-mer frequency, TF over GST control) in [3]; 1.34 fold enrichment (6-mer frequency, TF over GST control) in test [4]; 1.42 fold enrichment (6-mer frequency, TF over GST control) in test [5]; 1.51 fold enrichment (6-mer frequency, TF over GST control) in [6]. The binding signal was 1.27 fold enrichment (6-mer frequency, TF over GST control) in [7]; 1.41 fold enrichment (6-mer frequency, TF over GST control) in [8]; 1.34 fold enrichment (6-mer frequency, TF over GST control) in test [9].

As to TCTAGC, the binding signal in test [1] is 1.31 fold enrichment (6-mer frequency, TF over GST control); in test [2], 1.34 fold enrichment (6-mer frequency, TF over GST control); in test [3], 1.24 fold enrichment (6-mer frequency, TF over GST control); in test [4], 1.32 fold enrichment (6-mer frequency, TF over GST control); in test [5], 1.35 fold enrichment (6-mer frequency, TF over GST control); in test [6], 1.38 fold enrichment (6-mer frequency, TF over GST control). Further, the binding signal in test [7] is 1.21 fold enrichment (6-mer frequency, TF over GST control); in test [8], 1.19 fold enrichment (6-mer frequency, TF over GST control); in test [9] it was 1.44 fold enrichment (6-mer frequency, TF over GST control).
